Five molecules from PubChem BioAssay can be followed below.

Inconclusive results are not listed. Activity calls are given as the source filed them.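 How the source made its calls, unless noted: active means GFP response, as percent of the DMSO control, above the screen-wide mean plus 3 SD, about 139; inconclusive means no response measured because the compound's own fluorescence interfered; inactive means the rest.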

In general, inhibition refers to the drop in the measured response relative to a control, in per cent.

Test [1] in a line: yeast TOR pathway RPL19A-GFP modulators, primary screen, cell-based, S. cerevisiae, multiplex flow cytometry (AID 1862; in the data active means percent of DMSO control GFP below about 86%;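 further: lower values mimic rapamycin by blocking the RPL19A rise seen in DMSO cells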). Conditions: S. cerevisiae RPL19A-GFP strain, flow cytometry fluorescence, 3 h; at 10 µM; stronger effect = lower value. For orientation: A flow cytometer gives signals particle by particle.
A short description of test [2]: modulators of MEP2-GFP levels in yeast, primary screen, S. cerevisiae, multiplex flow cytometry (AID 1867).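 Further: median GFP channel fluorescence of barcode-gated MEP2-GFP cells measured by flow cytometry.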 Conditions: S. cerevisiae MEP2-GFP strain, 3 h, at 10 µM, stronger effect = higher value, 100% means same as DMSO wells.
A short description of test [3]: modulators of CIT2-GFP expression in yeast, primary screen, S. cerevisiae, GFP fusion, multiplex flow cytometry (AID 1870;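 active means percent response above a set limit, the screen-wide mean plus 3 SD, cut at about 130% in these data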;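 further: barcoded CIT2-GFP strain pooled with four other GFP strains with rapamycin as positive control; median GFP fluorescence per well over plate mean of DMSO wells so 100% = DMSO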). Conditions: 3 h, at 10 µM, stronger effect = higher value.
Test [4] can be described thus: modulators of LAP4-GFP expression in yeast, primary screen, S. cerevisiae, multiplex flow cytometry (AID 1873;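 active means GFP signal, as percent of the solvent control, above the screen mean plus 3 SD, about 149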). The note with it: 3 h, at 10 µM, stronger effect = higher value.
A short description of test [5]: modulators of AGP1-GFP expression in yeast TOR pathway, primary screen, cell-based, multiplex flow cytometry, S. cerevisiae (AID 1887;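 active means GFP signal above the screen-wide mean plus 3 SD, that is over about 124.5% of the solvent control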;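 further: AGP1-GFP fusion strain of S. cerevisiae within a five-strain barcoded multiplex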). The note with it: 3 h, at 10 µM, stronger effect = higher value.
Test [6] is described as follows: inhibitors of CD8+ T cell-vesicle binding, pilot screen, LFA-1/ICAM-1 modulator project, MLPCN validation set, flow cytometry (AID 2523;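 active means response below a set limit, under 55% cells CD8-positive and vesicle-bound, and CD8 cells' 90th-percentile brightness under 279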;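 on vesicle binding response: mean PE anti-B7-1 fluorescence of CD8+ cells relative to row control; 100% = QL9-loaded vesicles with DMSO vehicle in the same plate row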). The note with it: 2C mouse CD8+ T cells, at 7 µM, stronger effect = lower value; double positive events: measured here: CD8+/vesicle+ event percentage.
The target of test [7] is Integrin beta-1 (Homo sapiens) + Integrin alpha-4 (Homo sapiens) (UniProt P13612+P05556). Kind of test: inhibition of HUTS-21 binding to VLA-4, pilot screen, VLA-4 allosteric modulator project, U937 cells, HUTS-21 mAb, flow cytometry, validation set (AID 2674;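 active means inhibition above 50%, about 3 SD of the validation set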;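 further: antibody binding induced by the VLA-4 ligand LDV present at three times its Kd; 0% = LDV ligand with antibody and no compound and 100% = antibody without LDV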). Conditions: HUTS-21 LIBS mAb binding, at 6.7 µM, stronger effect = higher value, binding induced by LDV ligand.
Test [8] is described as follows: superoxide lowering in aged yeast cells, pilot screen, validation compound set (AID 2706;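 active means superoxide response below 65% of plate, a cut near 3 SD across the whole screen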;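 further: yeast exposed to compound for one week at 30 degrees C before staining; 100% = mean of all compound wells on the same plate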). The note with it: S. cerevisiae aging, superoxide DHE fluorescence; at 10 µM, stronger effect = lower value.
Test [9] has as its target Beta-adrenergic receptor kinase 1 (Homo sapiens) (UniProt P25098). In words: GRK2 binders displacing RNA aptamer, biochemical, validation, human GRK2, bead flow cytometry (AID 488806;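 active means aptamer binding inhibition above 30%, about 3 SD of noise from non-fluorescent compounds; inactive means inhibition at or below 30%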). Conditions: bead-bound GRK2, FAM-aptamer displacement, at 10 µM, stronger effect = higher value.
Test [10] deals with AP-2 complex subunit beta (Homo sapiens) (UniProt P63010). In words: inhibitors of arrestin peptide binding to AP2, pilot screen, biochemical, validation set, GST-AP2 beads, flow cytometry (AID 504541;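 active means inhibition above 54%, about 3 SD of non-fluorescent compounds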;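 further: AP2 carries R879A mutation and is captured from E. coli lysate; bead-bound FITC arrestin peptide fluorescence measuring arrestin peptide binding to AP2; 0% = DMSO wells and 100% = excess unlabeled arrestin peptide control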). Conditions: FITC arrestin peptide, at 10 µM, stronger effect = higher value, AP2 beta2 appendage fragment, R879A mutant.
Test [11] in a line: yeast V-ATPase proton transport modulators, S. cerevisiae, pHLuorin, HTS validation (AID 504600; in the data active means response above about 15%;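 further: plate controls were DMSO for no effect and reference compound for full effect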). Conditions: S. cerevisiae pHLuorin cytosolic pH, at 10 µM, stronger effect = higher value.
Test [12] has as its system anti-desmoglein-3 scFv antibody binding to human DSG3. In words: inhibitors of anti-DSG3 scFv binding to DSG3, pilot screen, biochemical, validation compound set, bead-based, flow cytometry (AID 588368;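 active means binding below the plate cutoff, the plate median minus 3 SD, with a reading above zero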;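 further: signal is the median channel fluorescence of bead-bound GFP antibody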). Conditions: Protein G beads, DSG3-Fc, scFv-GFP binding, at 10 µM, stronger effect = lower value.
Test [13] is described as follows: inhibitors of fungal efflux pumps CDR1, CDR2, MDR1, pilot screen, validation compound set, multiplex, phenotypic (AID 588506;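 active means efflux inhibition above 0.42, the validation set average plus 4 SD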;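 further: Nile Red retained in cells so higher fluorescence means more efflux inhibition; 0 = negative control wells and 1 = enniatin B 25 µM full block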). The note with it: S. cerevisiae pump-expressing triplex, Nile Red efflux flow cytometry; at 10 µM; stronger effect = higher value; the pumps come from Candida albicans.
The target in test [14] is ATP-binding cassette sub-family B member 6 (Homo sapiens) (UniProt Q9NP58). Kind of test: ABCB6 transporter inhibitors, pilot screen, K562-ABCB6 cells, flow cytometry, validation set (AID 588550;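 active means inhibition above the screen-wide mean plus 3 SD, about 51%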;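 further: 0% = DMSO wells and 100% = benzethonium chloride 70 µM positive control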). The note with it: K562-ABCB6 porphyrin accumulation, 1 h, at 10 µM, stronger effect = higher value.
Test [15] is described as follows: promoters of myeloid differentiation in arrested cells, primary screen, cell-based, GFP/MAC1 double positive, flow cytometry, validation set (AID 588685;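 active means differentiation response of at least 50%, scaled between solvent and reference control, from cells with both markers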;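 further: compound exposure lasts four days before antibody staining and flow analysis; 0% = DMSO wells and 100% = 5 µM fulvestrant positive control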). The note with it: ER-HoxA9 marrow cells, stronger effect = higher value, normalized: vehicle 0, fulvestrant 100.

Sequence of Integrin beta-1 (Homo sapiens) + Integrin alpha-4 (Homo sapiens) (P05556 whole entry, looked up): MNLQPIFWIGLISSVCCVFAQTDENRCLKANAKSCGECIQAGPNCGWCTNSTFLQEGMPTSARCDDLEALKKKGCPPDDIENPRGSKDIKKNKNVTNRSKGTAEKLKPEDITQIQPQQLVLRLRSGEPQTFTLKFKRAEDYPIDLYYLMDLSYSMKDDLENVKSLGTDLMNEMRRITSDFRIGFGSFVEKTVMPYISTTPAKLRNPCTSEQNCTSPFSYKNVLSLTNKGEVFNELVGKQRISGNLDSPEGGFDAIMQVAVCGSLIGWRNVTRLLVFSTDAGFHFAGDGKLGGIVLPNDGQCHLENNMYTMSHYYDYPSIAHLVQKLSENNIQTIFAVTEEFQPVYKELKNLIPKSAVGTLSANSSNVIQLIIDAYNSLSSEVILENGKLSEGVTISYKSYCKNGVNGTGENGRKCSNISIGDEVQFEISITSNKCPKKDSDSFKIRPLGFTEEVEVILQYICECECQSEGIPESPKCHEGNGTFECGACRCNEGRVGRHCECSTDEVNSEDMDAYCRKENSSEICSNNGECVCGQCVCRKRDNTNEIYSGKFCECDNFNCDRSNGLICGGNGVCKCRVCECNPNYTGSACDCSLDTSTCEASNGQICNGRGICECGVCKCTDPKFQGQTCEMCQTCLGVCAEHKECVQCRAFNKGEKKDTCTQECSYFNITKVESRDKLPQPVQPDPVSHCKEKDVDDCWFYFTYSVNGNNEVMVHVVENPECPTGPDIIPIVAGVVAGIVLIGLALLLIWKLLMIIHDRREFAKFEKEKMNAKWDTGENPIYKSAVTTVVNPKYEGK
Sequence of Integrin beta-1 (Homo sapiens) + Integrin alpha-4 (Homo sapiens) (P13612 whole entry, looked up): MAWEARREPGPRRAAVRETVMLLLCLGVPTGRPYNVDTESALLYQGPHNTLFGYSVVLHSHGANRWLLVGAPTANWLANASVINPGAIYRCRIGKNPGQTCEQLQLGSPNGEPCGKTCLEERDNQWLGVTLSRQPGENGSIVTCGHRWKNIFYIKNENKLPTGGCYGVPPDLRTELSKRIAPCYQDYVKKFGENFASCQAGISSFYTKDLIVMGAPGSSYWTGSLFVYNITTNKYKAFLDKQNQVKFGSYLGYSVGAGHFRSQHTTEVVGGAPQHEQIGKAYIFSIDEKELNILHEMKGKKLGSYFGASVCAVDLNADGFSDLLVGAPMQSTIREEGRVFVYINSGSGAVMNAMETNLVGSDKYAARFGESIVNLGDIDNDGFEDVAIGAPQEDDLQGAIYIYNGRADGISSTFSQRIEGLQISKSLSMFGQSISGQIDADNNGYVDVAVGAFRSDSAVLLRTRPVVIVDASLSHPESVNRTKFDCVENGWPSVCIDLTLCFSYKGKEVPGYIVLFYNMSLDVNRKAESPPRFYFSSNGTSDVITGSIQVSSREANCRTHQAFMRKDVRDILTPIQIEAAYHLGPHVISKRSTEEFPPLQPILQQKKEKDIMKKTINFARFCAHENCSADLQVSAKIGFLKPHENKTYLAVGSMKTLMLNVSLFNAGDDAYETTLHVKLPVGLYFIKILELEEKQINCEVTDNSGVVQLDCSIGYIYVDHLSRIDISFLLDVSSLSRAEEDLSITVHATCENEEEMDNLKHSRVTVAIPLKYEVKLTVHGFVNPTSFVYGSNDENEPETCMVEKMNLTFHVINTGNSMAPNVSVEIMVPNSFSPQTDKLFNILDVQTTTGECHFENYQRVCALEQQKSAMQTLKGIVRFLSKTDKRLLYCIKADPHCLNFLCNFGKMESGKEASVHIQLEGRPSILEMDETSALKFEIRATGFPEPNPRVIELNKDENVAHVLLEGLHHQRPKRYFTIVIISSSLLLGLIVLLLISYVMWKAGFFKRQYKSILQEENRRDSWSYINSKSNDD
Sequence of ATP-binding cassette sub-family B member 6 (Homo sapiens) (Q9NP58 whole entry, looked up): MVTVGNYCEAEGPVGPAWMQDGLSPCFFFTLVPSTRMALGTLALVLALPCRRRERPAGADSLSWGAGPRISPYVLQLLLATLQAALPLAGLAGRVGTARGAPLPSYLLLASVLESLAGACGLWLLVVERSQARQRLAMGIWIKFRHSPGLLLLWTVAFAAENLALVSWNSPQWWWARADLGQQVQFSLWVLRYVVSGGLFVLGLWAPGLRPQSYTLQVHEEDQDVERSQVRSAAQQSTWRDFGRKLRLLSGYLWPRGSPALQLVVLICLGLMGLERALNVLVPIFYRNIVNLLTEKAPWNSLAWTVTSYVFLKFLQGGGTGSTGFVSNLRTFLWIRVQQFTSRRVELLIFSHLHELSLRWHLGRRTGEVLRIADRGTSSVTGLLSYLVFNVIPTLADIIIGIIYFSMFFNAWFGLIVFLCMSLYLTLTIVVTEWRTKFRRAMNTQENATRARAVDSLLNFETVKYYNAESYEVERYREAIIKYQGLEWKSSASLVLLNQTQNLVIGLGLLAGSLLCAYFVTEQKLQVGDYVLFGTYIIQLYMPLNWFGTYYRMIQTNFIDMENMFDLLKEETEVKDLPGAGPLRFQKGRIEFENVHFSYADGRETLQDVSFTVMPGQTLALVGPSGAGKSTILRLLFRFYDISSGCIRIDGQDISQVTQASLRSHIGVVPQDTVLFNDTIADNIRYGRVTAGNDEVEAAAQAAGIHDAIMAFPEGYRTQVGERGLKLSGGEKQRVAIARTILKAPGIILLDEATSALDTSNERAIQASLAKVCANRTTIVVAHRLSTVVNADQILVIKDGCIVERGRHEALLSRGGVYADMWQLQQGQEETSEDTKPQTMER
Sequence of AP-2 complex subunit beta (Homo sapiens) (P63010 whole entry, looked up, the tested form may be a part, one chain of several): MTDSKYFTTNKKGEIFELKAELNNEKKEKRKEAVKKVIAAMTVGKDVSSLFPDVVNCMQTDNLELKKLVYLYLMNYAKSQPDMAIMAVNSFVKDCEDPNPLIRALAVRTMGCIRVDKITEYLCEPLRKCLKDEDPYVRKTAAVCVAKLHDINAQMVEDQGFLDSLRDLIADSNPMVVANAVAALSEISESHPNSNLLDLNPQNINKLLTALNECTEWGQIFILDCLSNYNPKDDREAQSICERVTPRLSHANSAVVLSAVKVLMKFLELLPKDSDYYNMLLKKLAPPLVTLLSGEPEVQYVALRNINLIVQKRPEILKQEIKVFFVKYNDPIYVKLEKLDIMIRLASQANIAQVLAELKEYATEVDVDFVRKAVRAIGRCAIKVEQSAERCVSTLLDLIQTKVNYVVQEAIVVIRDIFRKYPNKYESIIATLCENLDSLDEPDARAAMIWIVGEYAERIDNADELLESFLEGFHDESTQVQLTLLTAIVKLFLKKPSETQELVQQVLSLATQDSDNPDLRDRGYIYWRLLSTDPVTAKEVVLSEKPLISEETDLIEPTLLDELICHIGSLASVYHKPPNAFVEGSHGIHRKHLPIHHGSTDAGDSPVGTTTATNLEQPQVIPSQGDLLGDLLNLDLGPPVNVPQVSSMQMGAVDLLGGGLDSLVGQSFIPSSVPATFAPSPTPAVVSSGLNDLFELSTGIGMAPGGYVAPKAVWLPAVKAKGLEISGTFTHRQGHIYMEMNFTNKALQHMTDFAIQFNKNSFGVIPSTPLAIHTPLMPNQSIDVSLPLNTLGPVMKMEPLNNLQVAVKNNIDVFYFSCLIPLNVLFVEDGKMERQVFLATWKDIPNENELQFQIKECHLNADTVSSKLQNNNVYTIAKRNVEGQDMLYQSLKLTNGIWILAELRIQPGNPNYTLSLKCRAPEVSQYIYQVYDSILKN
Sequence of Beta-adrenergic receptor kinase 1 (Homo sapiens) (P25098 whole entry, looked up): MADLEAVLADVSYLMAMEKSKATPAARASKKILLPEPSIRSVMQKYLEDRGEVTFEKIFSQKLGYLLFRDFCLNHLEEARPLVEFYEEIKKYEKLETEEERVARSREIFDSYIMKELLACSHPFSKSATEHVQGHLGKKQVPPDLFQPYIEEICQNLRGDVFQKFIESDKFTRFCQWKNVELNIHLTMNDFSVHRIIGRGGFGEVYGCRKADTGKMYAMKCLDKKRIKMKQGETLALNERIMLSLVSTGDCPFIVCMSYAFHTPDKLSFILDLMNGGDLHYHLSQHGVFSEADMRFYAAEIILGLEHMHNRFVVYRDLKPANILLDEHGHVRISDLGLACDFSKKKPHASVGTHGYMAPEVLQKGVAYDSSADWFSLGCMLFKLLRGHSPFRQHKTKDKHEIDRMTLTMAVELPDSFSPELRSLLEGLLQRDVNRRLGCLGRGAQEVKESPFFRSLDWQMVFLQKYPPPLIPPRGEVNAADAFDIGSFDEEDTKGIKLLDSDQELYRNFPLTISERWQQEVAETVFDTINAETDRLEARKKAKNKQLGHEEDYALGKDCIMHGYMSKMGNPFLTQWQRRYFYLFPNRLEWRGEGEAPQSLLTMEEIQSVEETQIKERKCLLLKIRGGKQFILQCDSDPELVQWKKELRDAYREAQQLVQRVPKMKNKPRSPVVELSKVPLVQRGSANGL

As to `CCCC1O[C@@H]2C[C@H]3[C@@H]4CCC5=CC(=O)C=C[C@]5(C)[C@H]4[C@@H](O)C[C@]3(C)[C@]2(C(=O)CO)O1` (stereo not given in full), the percent of DMSO control GFP in test [1] is 100% (inactive). The GFP response vs DMSO is 108% (inactive) in test [2] and 100% (inactive) in [4]. Further, in test [3], the percent response of DMSO control is 108% (inactive). In addition, the GFP response, % of DMSO in [5] is 106% (inactive). The double positive events in [6] was found to be 58.8%. Further, the vesicle binding response in test [6] was 217% (inactive). The inhibition is 4.42% (inactive) in test [7], 42.5% (inactive) in test [10] and 0% (inactive) in test [14]. Also, in test [8], the superoxide response (% of plate) was 103% (inactive). Besides, the aptamer binding inhibition in test [9] is 4% (inactive). The response in test [11] is -0.18% (inactive). For the same molecule, in test [12], the binding (% of control) was 104% (inactive). Also, the efflux inhibition (fraction of control) in test [13] was 0.1 (inactive). The differentiation response in test [15] is 6.26% (inactive).
With `CNCCC=C1c2ccccc2CCc2ccccc21`, the percent of DMSO control GFP in [1] was 100% (inactive). Further, the GFP response vs DMSO is 98.9% (inactive) in test [2] and 97.4% (inactive) in [4]. Moreover, the percent response of DMSO control in test [3] is 110% (inactive). Besides, the GFP response, % of DMSO in test [5] was 102% (inactive). Besides, in test [6], the double positive events is 49.9%. Also, the vesicle binding response in [6] was 151% (inactive). Also, the results for the inhibition in test [7], in test [10] and in test [14] were 21.2% (inactive), -0.2% (inactive) and 11% (inactive), respectively. The superoxide response (% of plate) in test [8] was 110% (inactive). Further, in [9], the aptamer binding inhibition was 0% (inactive). Moreover, the response in test [11] is 4.21% (inactive). For the same molecule, in test [12], the binding (% of control) is 100% (inactive). Also, in test [13], the efflux inhibition (fraction of control) was -0.12 (inactive). Also, the differentiation response in test [15] was -13.1% (inactive).
Consider `COc1cc2c(cc1OC)C(c1cc3ccccc3oc1=O)=NC(C)(C)C2`, for which the percent of DMSO control GFP in test [1] is 101% (inactive). Moreover, the GFP response vs DMSO was 103% (inactive) in [2] and 96.4% (inactive) in [4]. The percent response of DMSO control in test [3] is 107% (inactive). In addition, in [5], the GFP response, % of DMSO is 100% (inactive). In addition, the double positive events in test [6] was found to be 46.8%. The vesicle binding response in [6] was 137% (inactive). In addition, the inhibition was 10.9% (inactive) in test [7], -0.33% (inactive) in test [10] and 10% (inactive) in [14]. Also, the superoxide response (% of plate) in test [8] is 117% (inactive). Also, the aptamer binding inhibition in test [9] was 3% (inactive). In addition, the response in [11] is 2.07% (inactive). Also, in test [12], the binding (% of control) is 98.7% (inactive). Moreover, in test [13], the efflux inhibition (fraction of control) was 0.1 (inactive). Besides, in [15], the differentiation response was -13.1% (inactive).
For the molecule `COc1cccc2c1C(=O)O/C2=C/c1ccc2c(c1)OCO2`, in test [1], the percent of DMSO control GFP is 95.2% (inactive). Besides, the GFP response vs DMSO in test [2] was 103% (inactive); in test [4], 92.3% (inactive). Besides, the percent response of DMSO control in test [3] is 93% (inactive). Besides, the GFP response, % of DMSO in test [5] is 83.8% (inactive). The molecule further gave a double positive events in [6] of 64.2%. Further, the vesicle binding response in test [6] was 177% (inactive). Moreover, the inhibition in [7] is -3.04% (inactive); in test [10] it was -5.67% (inactive); in test [14], 8% (inactive). Besides, the superoxide response (% of plate) in test [8] was 106% (inactive). Moreover, in [9], the aptamer binding inhibition is 1% (inactive). The response in test [11] was -7.76% (inactive). In test [12], the binding (% of control) is 99.8% (inactive). Moreover, the efflux inhibition (fraction of control) in test [13] is -0.35 (inactive). Further, the differentiation response in test [15] was -24.4% (inactive).
`O=[N+]([O-])c1ccc2cn[nH]c2c1`: the percent of DMSO control GFP in test [1] is 102% (inactive). In addition, the GFP response vs DMSO in test [2] was 106% (inactive); in test [4], 93.3% (inactive). For the same molecule, the percent response of DMSO control in test [3] is 102% (inactive). Further, the GFP response, % of DMSO in [5] was 97.3% (inactive). In test [6], this molecule showed a double positive events of 60.3%. The vesicle binding response in test [6] is 265% (inactive). Besides, the inhibition in test [7] is 12.8% (inactive); in test [10] it was -5.23% (inactive); in [14], 10% (inactive). Moreover, in test [8], the superoxide response (% of plate) was 97.5% (inactive). The aptamer binding inhibition in test [9] was 1% (inactive). The response in test [11] was -6.52% (inactive). In addition, the binding (% of control) in [12] was 98.2% (inactive). Also, the efflux inhibition (fraction of control) in test [13] is -0.05 (inactive). Moreover, the differentiation response in test [15] was -8.27% (inactive).
